PubChem BioAssay (Tox21)
Where “and” joins values, the source holds several entries; their conditions need not be identical. Identical values can stand only once. Inconclusive results are not listed. Where a call stands in place of a potency, no number is given. Calls of active or inactive are those of the source. Calls come from the whole dose curve; as a rule, active = well fitted cell-killing curve with a large enough effect in the repeat runs; inconclusive = weak or mixed curves, or effect the other way; inactive = no such curve, though single readings can be large or run the other way.

Assay: qHTS assay for identifying genotoxic compounds that show differential cytotoxicity against isogenic chicken DT40 cell lines with known DNA damage response pathways - wild type cell line (AID 743012); note: nearly all actives have a fitted effect of over 60% in size
Details: DT40 wild type chicken cells viability, CellTiter-Glo, 40 h; series mostly up to 68.4 µM
Description: U.S. Tox21 Program National Center for Advancing Translational Sciences [NCATS] NIH Chemical Genomics Center [NCGC] U.S. Environmental Protection Agency [EPA] National Institutes of Environmental Health Sciences [NIEHS] National Toxicology Program [NTP] U.S. Food and Drug Administration [FDA] Tox21 Assay Overview: DNA repair pathways play a critical role in cellular homeostasis by repairing DNA damage induced by endogenous processes and xenobiotics. Isogenic chicken DT40 cell lines deficient in different DNA repair pathways can be used to identify genotoxic compounds and aid in characterizing the nature of the DNA damage induced. Two DNA repair-deficient cell lines with disrupted genes, Rad54/Ku70 or Rev3, were used to screen the Tox21 10K compound library. Possible genotoxicity was based on the presence of a significant increase in cytotoxicity in one or more of the DNA repair-deficient cell lines compared to that observed in the parental DNA repair-proficient cell line. CellTiter Glo viability assay (Promega, Madison, WI) was used to measure cell viability in these cells after compound treatment. This assay includes the data from the wild type cell line.
Tox21 Assay Protocol Summary: 300 DT40 wild type cells in 5 uL/well were dispensed into white, solid-bottom 1536-well plates using a Multidrop Combi (ThermoFisher Scientific, Waltham, MA) dispenser. After the assay plates were incubated at 37 C/5% CO2 for approximately 0.5 hour, 23 nL of compounds dissolved in DMSO, positive controls or DMSO only was transferred into the assay plate by a pintool work station (Kalypsys, San Diego, CA). The assay plates were incubated at 37 C/5% CO2 for 40 hours. After 5 uL per well of CellTiter-Glo reagent was added into each well of the assay plates, the plates were incubated for 30 min at room temperature and the luminescence intensity of the plates was measured using a ViewLux (PerkinElmer, Shelton, CT) plate reader.
Potency is the fitted concentration of half-maximal effect.

Compound | Potency
O=C(NC1CCN(CCc2c[nH]c3ccccc23)CC1)c1ccccc1 | 23.7 µM (active)
CC1(COc2ccc(CC3SC(=O)NC3=O)cc2)CCCCC1 (stereo not given) | 10.6 µM (active)
CC(=O)CC/C=C(\C)CC/C=C(\C)CC/C=C(\C)CCC=C(C)C | inactive
CC(C)Cc1nccs1 | inactive
CCC(C)C1N=C(C)C(C)S1 (stereo not given) | inactive
Nc1ccc(C(=O)Oc2ccccc2)c(O)c1 | 29.8 µM (active)
CCc1cnc(C(=O)O)c(C(=O)O)c1 | inactive
CC(=O)S[C@H](C(=O)N[C@H]1Cc2ccccc2[C@H]2CCC[C@@H](C(=O)O)N2C1=O)C(C)C | inactive
CCOc1ccc2c(c1)C(C)CC(C)(C)N2 (stereo not given) | 27.3 µM (active)
C/C(=C\C(C)CC(C)CC(C)C)C1CC(=O)OC1=O (stereo not given) | inactive
O=C(O)c1cccnc1Nc1cccc(C(F)(F)F)c1 | inactive
NCCOCCOCCN | 24.3 µM (active)
CC1(C)CC(=O)CC(C)(C)N1 | inactive
O=C(Cl)c1cc(Cl)cc(Cl)c1 | inactive
Clc1cccc(C(c2ccc3nc[nH]c3c2)n2ccnc2)c1 (stereo not given) | 21.1 µM (active)
CC(C)C[C@H](NC(=O)[C@H](Cc1ccccc1)NC(=O)c1cnccn1)B(O)O | 13.3 nM (active) and 11.9 nM (active)
Clc1cc(Cl)c2c(c1)N=C1CCCCCN1C2 | 13.3 µM (active)
COc1cc(C)c(Cc2cnc(N)nc2N)cc1OC | 26.6 µM (active)
CCCCCCCCC(=O)OCC(C)OC(=O)CCCCCCCC (stereo not given) | inactive
CCc1ccc2c(c1)C(=O)c1ccccc1C2=O | inactive

Compound | Potency
CC1=CC(=C(c2ccc(N)cc2)c2ccc(N)cc2)C=CC1=N | 5.31 µM (active)
CCCC(=O)OCCC(C)C | inactive
O=C1OC(=O)C2CC=CCC12 (stereo not given) | inactive
CCc1ccc(C(=O)C(C)CN2CCCCC2)cc1 (stereo not given) | 11.9 µM (active)
CC(C)(O)C(=O)O | inactive
CCCCCCCCCCCCSC#N | inactive
CC(CCl)OC(C)CCl (stereo not given) | inactive
CC1=C(C)C(=O)C(CCCCC#CCCCC#CCO)=C(C)C1=O | 8.41 µM (active)
CC(C)=CCC[C@H](C)CCO | 54.5 µM (active)
CC(C(=O)O)c1ccc(/C=C2\CCCCC2=O)cc1 (stereo not given) | inactive
NC(=O)c1ccccc1C(N)=O | inactive
C=CC(=O)OCCCCCCCCCC | inactive
CC1=C(C)C(=O)C(C(CCCCCC(=O)O)c2ccccc2)=C(C)C1=O (stereo not given) | inactive
CC1(C)CC(O)CC(C)(C)N1[O] | inactive
CO[C@@H]1[C@@H](O[C@@H]2O[C@H](C)[C@@H](O[C@H]3C[C@@](C)(O)[C@@H](O)[C@H](C)O3)[C@H](N(C)C)[C@H]2O)[C@@H](CC=O)C[C@@H](C)[C@@H](O[C@@H]2CC[C@H](N(C)C)[C@@H](C)O2)/C=C/C=C/C[C@@H](C)OC(=O)C[C@H]1OC(C)=O | 8.41 µM (active)
CNc1ccccc1 | inactive
C[C@H]1C[C@H]2[C@@H]3CCC4=CC(=O)C=C[C@]4(C)[C@@]3(F)[C@@H](O)C[C@]2(C)[C@@]1(O)C(=O)COP(=O)(O)O | inactive
C[C@]12CCC(=O)C=C1[C@@H]1C[C@@H]1[C@H]1[C@@H]3[C@@H]4C[C@@H]4[C@@]4(CCC(=O)O4)[C@@]3(C)CC[C@@H]12 | 9.44 µM (active)
SCCOCCOCCS | inactive
CCCCCCCCCCCCCCCCN | inactive
